Compound activity: PubChem, National Center for Advancing Translational Sciences (NCATS)
TSHR antag = antagonists of human thyroid stimulating hormone receptor; TSHR-expressing cells, TSH-stimulated cAMP HTRF, 2 h; active compounds read low; activity change, negative = inhibition, % at 11.5 µM; 330,000 compounds, 0.2% hits; AID 504810;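 active means activity change below a set negative limit, meaning inhibition stronger than a set level, cut at about -70% in these data; inconclusive means activity change between two set negative limits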; further: on the % scale 0 is the no-effect control and ±100 the full control effect
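Freshly harvested TSHR cells receive pin-tooled compound, then EC80 TSH at 4nM final. After 2 hours at 37 deg C, antibody in lysis buffer and cAMP-d2 are added; 30 minutes at ambient temperature precede the HTRF read.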
gsp agonist = agonists of gsp mutant (McCune-Albright syndrome). gsp mutant cells, cAMP HTRF, 30 min. 340,000 compounds, 0.13% hits. Potency, µM (titrated, usually from 76.9 µM), for inactives: top-dose activation (cAMP increase), actives largely listed as activators; active means well fitted activation curve with a large enough effect; inconclusive means small, poorly fitted or top-dose-only effect, or another doubt; inactive means no such curve, though single readings can be large or run the other way; cell line not stated here;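 further: phosphodiesterase inhibitor Ro 20-1724 added with compounds to block cAMP breakdown; potency means the concentration at half of the fitted maximal effect; nearly all actives have a fitted effect of over 60% in size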
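Cells stably selected in G418 were plated at 2000/well, grown 16-24 hr, then given compounds in DMSO with the PDE inhibitor […] (300 uM solution added) for 30 min at 37C; cAMP was read by HTRF.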
gsp antag = antagonists of gsp mutant (McCune-Albright syndrome); gsp-mutant cells, cAMP HTRF, 30 min; Potency, µM (titrated, usually from 76.9 µM), for inactives: at the highest dose activity change, negative = inhibition, most hits filed as inhibitors; 340,000 compounds, 0.4% hits; AID 624288; calls by dose curve; cell line not stated here;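 further: intracellular cAMP measured with PDE inhibitor Ro 20-1724 present during compound exposure; potency means the concentration at half of the fitted maximal effect; on the % scale 0 is the no-effect control and ±100 the full control effect; nearly all actives have a fitted effect of over 65% in size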
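Measurement of cellular cAMP by homogeneous time-resolved fluorescence following a 30 min compound exposure at 37C. The PDE inhibitor […] was present throughout; the assay buffer was DPBS with 0.05% BSA and 0.005% Tween 20.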
RXFP1 agonist = RXFP1 (human) receptor agonism | AID 2676 | HEK293T-RXFP1 cAMP TR-FRET, 30 min; response scale: percent of porcine relaxin response, buffer zero | Potency, µM (doses to about 57.5 µM), for the others: top-dose activation, actives largely listed as activators | 370,000 compounds, 0.3% hits | Q9HBX9; active means well fitted activation curve with a large enough effect; inconclusive means small, poorly fitted or top-dose-only effect; further: potency means the concentration at half of the fitted maximal effect; on the % scale 0 is the no-effect control and ±100 the full control effect; nearly all actives have a fitted effect of over 60% in size
Target sequence (Q9HBX9 whole entry, looked up): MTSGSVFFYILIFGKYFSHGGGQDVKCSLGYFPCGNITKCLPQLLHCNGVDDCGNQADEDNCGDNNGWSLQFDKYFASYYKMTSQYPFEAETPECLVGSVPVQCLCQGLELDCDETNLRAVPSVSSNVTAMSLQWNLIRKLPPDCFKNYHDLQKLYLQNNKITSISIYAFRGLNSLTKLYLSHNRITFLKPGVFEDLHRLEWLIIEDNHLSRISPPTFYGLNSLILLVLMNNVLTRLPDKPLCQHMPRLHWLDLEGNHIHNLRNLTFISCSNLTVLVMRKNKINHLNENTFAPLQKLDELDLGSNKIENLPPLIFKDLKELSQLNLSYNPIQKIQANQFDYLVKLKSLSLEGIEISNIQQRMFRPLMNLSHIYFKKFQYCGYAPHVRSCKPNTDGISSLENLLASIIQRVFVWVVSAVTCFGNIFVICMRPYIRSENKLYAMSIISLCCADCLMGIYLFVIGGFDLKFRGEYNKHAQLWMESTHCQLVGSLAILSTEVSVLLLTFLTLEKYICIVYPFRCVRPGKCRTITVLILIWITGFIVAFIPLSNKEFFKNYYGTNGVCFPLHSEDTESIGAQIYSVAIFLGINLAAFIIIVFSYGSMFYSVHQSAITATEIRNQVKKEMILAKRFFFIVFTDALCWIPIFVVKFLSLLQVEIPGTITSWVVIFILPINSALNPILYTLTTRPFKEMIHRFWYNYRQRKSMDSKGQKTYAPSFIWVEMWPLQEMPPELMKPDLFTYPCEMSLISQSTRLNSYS
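Agonist response is measured as cAMP accumulation in an RXFP1-transfected HEK293T line under PDE4 inhibition. Values are scaled between buffer-only and 29 nM porcine relaxin, and EC50s come from standard Hill equation fits.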
RXFP1 antagonist = RXFP1 (human) relaxin receptor antagonism | Q9HBX9 | HEK293-RXFP1, relaxin-stimulated cAMP HTRF, 30 min; active compounds read low | activity change, negative = inhibition, % at 57.5 µM | 350,000 compounds, 0.59% hits;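 active means activity change of -60% or lower, but not beyond a set lower limit; inconclusive means change between -60% and -40%, or beyond the set limit; inactive means change above -40%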; further: on the % scale 0 is the no-effect control and ±100 the full control effect
Active calls of the source: *; [ ] = remark or other dose. Most compounds without a hit are left out; they make up all but 1% or so of the library.

What do the screens show for `COC(=O)C1=C(C(=O)OC)C2OC1c1cc3ccccc3cc12`?
gsp agonist: inconclusive; gsp antag: -3.5%; RXFP1 antagonist: -119.7*

Results for COC(=O)C1=C(c2ccc3ccccc3c2)C[C@@H]2CC[C@H]1N2C ?
TSHR antag: 38.4; gsp agonist: inconclusive; gsp antag: 4.6%; RXFP1 agonist: -0.9%

Results for O=c1c(C2CC(c3ccc(-c4ccc(Br)cc4)cc3)Cc3ccccc32)c(O)sc2ccccc12 (stereo not drawn) ?
RXFP1 antagonist: -72.2*

What do the screens show for `Cc1ccc([C@H]2C[C@H](n3cc(C4CC4)nn3)[C@@H](O)CN2Cc2cccs2)cc1`?
gsp agonist: -6.3%; RXFP1 antagonist: -10.8

What do the screens show for `Brc1nc(-c2ccccc2)nc(-c2ccccc2)c1Br`?
gsp agonist: inconclusive; gsp antag: -2.3%; RXFP1 antagonist: 6.5

What do the screens show for `COC(=O)C1=C(c2ccc(-c3ccccc3)c(F)c2)C[C@@H]2CC[C@H]1N2C(=O)NC(C)C`?
TSHR antag: -93.2*; gsp agonist: -0.8%; gsp antag: -21.9%; RXFP1 agonist: -0.2%

Results for Cc1ccccc1CN1C(=O)CN=C(c2ccccc2)c2cc(Cl)ccc21 ?
RXFP1 agonist: 0.5%; RXFP1 antagonist: -95.5*

How did CC/C(=C\C=C\[C@@H]1C=C[C@@H]2CCC[C@H]2[C@@H]1C(=O)c1ccc[nH]1)[C@@H]1O[C@@H]([C@@H](C)C(=O)O)CC[C@@H]1C do in these assays?
TSHR antag: -72.2*; gsp agonist: -16.7%; gsp antag: inconclusive; RXFP1 agonist: -0.5%; RXFP1 antagonist: inconclusive

What do the screens show for `COC(=O)C1=C(c2ccc(-c3ccccc3)c(F)c2)C[C@@H]2CC[C@H]1N2C(=O)NCc1ccco1`?
TSHR antag: -82.5*; gsp agonist: -8.0%; gsp antag: -19.2%; RXFP1 agonist: -0.7%

How did CNC(=O)Oc1cc2c(cc1C(C)(C)C)CCC2 do in these assays?
gsp agonist: inconclusive; gsp antag: -1.9%; RXFP1 antagonist: -85.8*

How did O=C1NC(=O)N(Cc2ccccc2)C(=O)/C1=C\c1ccco1 do in these assays?
TSHR antag: 3.4; gsp agonist: 19.3%[15.4 µM]; gsp antag: -15.5%; RXFP1 agonist: 1.5%; RXFP1 antagonist: -19.5

Results for Cc1cccc(C(=O)Nc2ccc(C(=O)OCc3cc(=O)n4nc(C5CC5)sc4n3)cc2)c1 ?
RXFP1 agonist: inconclusive; RXFP1 antagonist: -3.0

Results for COC(=O)C1=C(c2ccc(-c3ccccc3)c(F)c2)C[C@@H]2CC[C@H]1N2C(=O)NC1CC1 ?
TSHR antag: -41.1; gsp agonist: -14.3%; gsp antag: inconclusive; RXFP1 agonist: 0.2%

Results for CCc1ccc(OCC(=O)N2CCN(CCc3ccccn3)CC2)cc1 ?
RXFP1 agonist: 0.1%; RXFP1 antagonist: -5.1

What do the screens show for `CN1C(=O)[C@@H](NC(=O)c2cc3ccccc3[nH]2)N=C(c2ccccc2)c2ccccc21`?
RXFP1 antagonist: 9.4

What do the screens show for `Fc1ccc(C(OCCN2CCN(CCCc3ccccc3)CC2)c2ccc(F)cc2)cc1`?
TSHR antag: -8.0; RXFP1 antagonist: -72.7*

What do the screens show for `O=c1cc(C(F)(F)F)c2cc3c4c(c2o1)CCCN4CCC3`?
TSHR antag: 12.2; gsp agonist: 10µM*; gsp antag: 2.0%; RXFP1 agonist: 9.4%; RXFP1 antagonist: 5.2

Results for COc1ccc(CNCCc2c(C)[nH]c3ccc(OC(F)(F)F)cc23)c(OC)c1 ?
TSHR antag: -6.1; gsp agonist: inconclusive; gsp antag: -0.6%; RXFP1 agonist: 0.4%; RXFP1 antagonist: -83.4*

Results for c1ccc(CCCN2CCN(CCOC(c3ccccc3)c3ccccc3)CC2)cc1 ?
TSHR antag: 5.1; gsp antag: -10.0%

Results for CC(C)c1ccc(N2C(=O)NC(=O)/C(=C/C=C/c3ccco3)C2=O)cc1 ?
TSHR antag: 0.1; gsp agonist: 7.2%; gsp antag: -6.6%; RXFP1 agonist: 0.1%; RXFP1 antagonist: -80.3*

Results for CCC1(CCC(C)C)C(=O)NC(=O)NC1=O ?
RXFP1 antagonist: 5.9

How did Cc1ccc(-n2c(/C=C\c3ccc(F)c(F)c3)nc3ccccc3c2=O)c(C)c1 do in these assays?
RXFP1 agonist: 0.9%; RXFP1 antagonist: -1.5

Results for C[n+]1c(-c2ccccc2)c2cc(N)ccc2c2ccc(N)cc21 ?
TSHR antag: -12.6; gsp antag: 35.5µM*; RXFP1 agonist: 8.1%

How did Cc1nc2ccccc2c(=O)n1-c1ccc(Br)cn1 do in these assays?
TSHR antag: 1.2; gsp agonist: 2.6%[15.4 µM]; gsp antag: 8.2%; RXFP1 agonist: 2.2%; RXFP1 antagonist: 1.1

What do the screens show for `O=C1NC(=O)N(Cc2ccc(F)cc2)C(=O)/C1=C\C=C\c1ccco1`?
TSHR antag: -14.6; gsp agonist: 27.3%; gsp antag: 6.0%; RXFP1 agonist: 0.9%; RXFP1 antagonist: -69.7*

What do the screens show for `O=C(O)CNC1c2ccccc2CSc2ccccc21` (stereo not drawn)?
gsp agonist: 9.6%; gsp antag: -11.3%; RXFP1 antagonist: -63.2*

Results for Cc1nc2ccccc2c(=O)n1/N=C/c1cc(Br)cc(Br)c1O ?
gsp agonist: -0.7%; gsp antag: inconclusive; RXFP1 antagonist: -78.9*

What do the screens show for `O=C(NC(=O)c1c(F)cccc1F)Nc1cc(Cl)c(OC(F)(F)C(F)C(F)(F)F)cc1Cl` (stereo not drawn)?
RXFP1 antagonist: -17.5

How did COc1ccc2[nH]c(C)c(CCNCc3cc(OC)c(OC)c(OC)c3)c2c1 do in these assays?
TSHR antag: 16.3; gsp agonist: 23.8%[15.4 µM]; gsp antag: -31.7%; RXFP1 agonist: -3.9%; RXFP1 antagonist: -2.9

What do the screens show for `Cc1cc2c(C(F)(F)F)cc(=O)oc2c2c1NCCC2`?
TSHR antag: 24.7; gsp agonist: 15.8µM*; gsp antag: 1.1%; RXFP1 agonist: 4.2%; RXFP1 antagonist: 1.3

How did N#Cc1cc2c(nc1SCC(=O)Nc1ccc(OC(F)(F)F)cc1)C1CCN2CC1 do in these assays?
RXFP1 agonist: -0.6%; RXFP1 antagonist: -3.8

How did CCCN(CCC)c1c([N+](=O)[O-])cc(S(N)(=O)=O)cc1[N+](=O)[O-] do in these assays?
RXFP1 antagonist: -73.5*

How did Cc1ccc(N2C(=O)NC(=O)/C(=C/C=C/c3ccco3)C2=O)cc1 do in these assays?
TSHR antag: -8.2; gsp agonist: 14.3%; gsp antag: -9.0%; RXFP1 agonist: 0.8%; RXFP1 antagonist: -62.2*

Results for CCc1ccc(N2C(=O)NC(=O)/C(=C\C=C\c3ccco3)C2=O)cc1 ?
TSHR antag: 11.7; gsp agonist: -0.4%; gsp antag: -12.7%; RXFP1 agonist: 1.4%; RXFP1 antagonist: -27.0
